Our source for the Potency values is PubChem BioAssay (NCATS).

Structures are written as SMILES. Inconclusive results are not listed. Entries that show only a call come without a potency. Active and inactive are the calls of the source. The call rests on the fitted dose curve; in most records, active means well fitted curve in the direction sought with a large enough effect; inconclusive means small, poorly fitted or top-dose-only effect, or another doubt; inactive means no such curve, though single readings can be large or run the other way.
Potency means the concentration at half of the fitted maximal effect.

This assay deals with Metallo-beta-lactamase type 2 (Klebsiella pneumoniae) (UniProt C7C422). Briefly: qHTS to identify inhibitors of the New Delhi Metallo-beta-lactamase (NDM): assay validation screen against the NCATS LOPAC Collection (AID 1794843). The note with it: NDM-1 enzyme, nitrocefin hydrolysis, absorbance 485 nm; series mostly up to 38.4 µM. In short, it runs like this: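 Absorbance at 485 nm from nitrocefin turnover (50 uM solution added), read at plateau, gives the read-out. Compounds in DMSO were incubated first with 2 nM final NDM-1 in pH 7.0 HEPES buffer containing 1 uM ZnSO4 and 0.01% Tween20.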
Chain of Metallo-beta-lactamase type 2 (Klebsiella pneumoniae) (C7C422 whole entry, looked up): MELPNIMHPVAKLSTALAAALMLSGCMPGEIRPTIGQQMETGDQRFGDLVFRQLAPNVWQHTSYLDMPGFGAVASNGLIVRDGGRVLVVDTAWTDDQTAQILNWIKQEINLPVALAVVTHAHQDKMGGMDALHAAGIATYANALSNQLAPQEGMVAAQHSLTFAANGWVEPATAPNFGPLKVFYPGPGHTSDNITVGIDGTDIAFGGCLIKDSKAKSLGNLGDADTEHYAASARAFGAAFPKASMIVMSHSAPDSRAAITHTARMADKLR
In general terms: Quantitative high-throughput screening tests each substance at several concentrations.
Consider `C[C@]12Cc3cn4c(nc3C=C1CCC1C2CC[C@@]2(C)[C@H]1CC[C@@]2(O)C#N)nc1ccccc14` (some centres not stated), for which the Potency entry is “inactive”.
Then `CCCN1CCc2cccc3c2[C@H]1Cc1ccc(O)c(O)c1-3`, with “inactive”.
Then `CC(C)(C)c1cc(C=C(C#N)C#N)cc(C(C)(C)C)c1O`, with “inactive”.
Under `CCCN1CC[C@@H]2c3cc(O)ccc3CC[C@@H]21` stands “inactive”; under `CCCN1CCc2cc(O)cc3c2[C@H]1Cc1ccc(O)c(O)c1-3`, “inactive”.
Regarding `CN1CC[C@@]2(C)c3cc(O)ccc3N(C)C12` (some centres not stated), the Potency result was “inactive”.
Consider `CCn1cnc2c(Nc3cccc(Cl)c3)nc(N[C@@H]3CCCC[C@@H]3N)nc21`, for which the Potency result is “inactive”.
Under `O=[N+]([O-])c1cc(O)c(O)c([N+](=O)[O-])c1` stands “inactive”; under `NC(=O)CI`, “inactive”.
`CN(N=O)c1cc(O)ccc1O`: the Potency entry was “inactive”.
Then `CC(N)c1cccc(Cl)c1Cl` (configuration not stated), with “inactive”.
For `NCC(O)c1cc(O)c(O)cc1F` (configuration not stated), the Potency entry was “inactive”.
Take `CCCN1CCC[C@@H](c2cccc(O)c2)C1`: the Potency result was “inactive”.
Take `c1ccc2cc(CC3=NCCN3)ccc2c1`: the Potency result is “inactive”.
Then `COc1ccc2[nH]c3c(c2c1)CCNC3`, with “inactive”.
Turning to `CN(N=O)c1ccc(O)c(O)c1`, the Potency is 12.6 µM (active).
Then `CN1CCc2cc(O)cc3c2[C@H]1Cc1ccc(O)c(O)c1-3`, with “inactive”.
